{"source": "PubChem BioAssay (NCI)", "note": "Compounds without any hit were thinned out: in the full panel of roughly 83,000, 20% have a hit.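 Growth was measured after 48 h exposure to one concentration of compound in 96-well plates. Values under 10 count as active.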 A number with no mark means an inactive call. The source made the active and inactive calls."}
{"tested_on": "TK-10 renal", "test": "NCI-60 one-dose screen, 48 h (100 = growth as untreated, 0 = no growth, -100 = all killed)", "details": "10 µM unless noted"}
{"smiles": "O=C(O)Cc1ccccn1", "growth": "105%"}
{"smiles": "CC(C)(C)CC1(C)NC(=O)NC1=O", "note": "(centres undefined)", "growth": "125%"}
{"smiles": "COc1cc(CC#N)c([N+](=O)[O-])cc1OC", "growth": "101%"}
{"smiles": "CN(C)CCOC(=O)Nc1ccc(Cc2ccc(NC(=O)OCCN(C)C)cc2)cc1", "growth": "124% [100 µM]"}
{"smiles": "Cc1cc2nc(C)c(C)nc2cc1C", "growth": "118%"}
{"smiles": "CCCCc1ccc2nc(NC(=O)OC)[nH]c2c1", "growth": "57.6%"}
{"smiles": "NCC(O)C(O)C(O)C(O)CO", "note": "(centres undefined)", "growth": "88.5%"}
{"smiles": "CCNc1ccc2ccccc2c1N=Nc1ccc(N=Nc2ccccc2)cc1", "growth": "128%"}
{"smiles": "O=Cc1ccc(O)c(O)c1", "growth": "107%"}
{"smiles": "CC(=O)C1C(=O)C(=O)N(c2cccc([N+](=O)[O-])c2)C1=O", "note": "(centres undefined)", "growth": "125%"}
{"smiles": "C1Cc2onc(-c3noc4c3CCC4)c2C1", "growth": "105%"}
{"smiles": "O=C(O)c1cc(I)ccc1O", "growth": "93.3%"}
{"smiles": "C=CCS(C)(=O)=O", "growth": "96.6%"}
{"smiles": "O=C(OCc1ccccc1)n1nnc2ccccc21", "growth": "107%"}
{"smiles": "CC(=O)N=c1ccc2nc3c(cc(N)c4ccccc43)oc-2c1", "growth": "47.6%"}
{"smiles": "CN1CCCN(C(c2ccccc2)c2ccc(Cl)cc2)CC1", "note": "(centres undefined)", "growth": "78.3%"}
{"smiles": "COc1ccc(/C=C\\C(=O)/C=C/c2ccc(OC)cc2)cc1", "growth": "116%"}
{"smiles": "CCOC(=O)c1ccc(NC(C)=O)o1", "growth": "100%"}
{"smiles": "CCOC(=O)c1cc(Cl)c(O)c(Cl)c1", "growth": "108%"}
{"smiles": "NNc1ncccn1", "growth": "92.2%"}
{"smiles": "CCCC1OC(c2ccco2)OCC1CC", "note": "(centres undefined)", "growth": "97.1%"}
{"smiles": "Cc1ccc(N2C(=O)c3cccc4c(N)c(S(=O)(=O)O)cc(c34)C2=O)cc1", "growth": "124%"}
{"smiles": "Clc1ncnc2nc[nH]c12", "growth": "107%"}
{"smiles": "C/C(=N\\Nc1ccc([N+](=O)[O-])cc1[N+](=O)[O-])c1ccc(Br)cc1", "growth": "105%"}
{"smiles": "N#Cc1ccc(OC(=O)Nc2c(Cl)cc(Cl)cc2Cl)cc1", "growth": "104%"}
{"smiles": "Nc1ncnc2c1ncn2C1OC(CO)C2OC21", "note": "(centres undefined)", "growth": "99%"}
{"smiles": "CN(C)c1ccc(/C=C/C(=O)c2ccc(NC(N)=O)cc2)cc1", "growth": "97.7%"}
{"smiles": "NC(=O)N1CCOCC1", "growth": "92.4%"}
{"smiles": "CN1C(=O)NC(c2ccc(Cl)cc2)(c2ccc(Cl)cc2)C1=O", "growth": "129%"}
{"smiles": "Cc1ccc(C)c(CN(C)C)c1O", "growth": "105%"}
{"smiles": "O=C(OCC1CCCO1)c1ccc([N+](=O)[O-])cc1", "note": "(centres undefined)", "growth": "99.4%"}
{"smiles": "S=C(NCc1ccccc1)N1CCC(CCCC2CCN(C(=S)NCc3ccccc3)CC2)CC1", "growth": "108%"}
{"smiles": "N#Cc1ccc2nc[nH]c2c1", "growth": "108%"}
{"smiles": "O=S(=O)(O)c1cccc2cccnc12", "growth": "118%"}
{"smiles": "O=S(=O)(O)c1cccnc1", "growth": "104%"}
{"smiles": "S=CN1CCCCC1", "growth": "110%"}
{"smiles": "Cc1ccccc1CC(N)C(=O)O", "note": "(centres undefined)", "growth": "115%"}
{"tested_on": "ACHN renal", "test": "NCI-60 one-dose screen, 48 h (100 = growth as untreated, 0 = no growth, -100 = all killed)", "details": "10 µM unless noted"}
{"smiles": "O=C(O)Cc1ccccn1", "growth": "105%"}
{"smiles": "CC(C)(C)CC1(C)NC(=O)NC1=O", "note": "(centres undefined)", "growth": "109%"}
{"smiles": "COc1cc(CC#N)c([N+](=O)[O-])cc1OC", "growth": "109%"}
{"smiles": "CN(C)CCOC(=O)Nc1ccc(Cc2ccc(NC(=O)OCCN(C)C)cc2)cc1", "growth": "86.8% [100 µM]"}
{"smiles": "Cc1cc2nc(C)c(C)nc2cc1C", "growth": "90.7%"}
{"smiles": "CCCCc1ccc2nc(NC(=O)OC)[nH]c2c1", "growth": "39.2%"}
{"smiles": "NCC(O)C(O)C(O)C(O)CO", "note": "(centres undefined)", "growth": "105%"}
{"smiles": "CCNc1ccc2ccccc2c1N=Nc1ccc(N=Nc2ccccc2)cc1", "growth": "95.2%"}
{"smiles": "O=Cc1ccc(O)c(O)c1", "growth": "114%"}
{"smiles": "CC(=O)C1C(=O)C(=O)N(c2cccc([N+](=O)[O-])c2)C1=O", "note": "(centres undefined)", "growth": "104%"}
{"smiles": "C1Cc2onc(-c3noc4c3CCC4)c2C1", "growth": "114%"}
{"smiles": "O=C(O)c1cc(I)ccc1O", "growth": "97.6%"}
{"smiles": "C=CCS(C)(=O)=O", "growth": "102%"}
{"smiles": "O=C(OCc1ccccc1)n1nnc2ccccc21", "growth": "108%"}
{"smiles": "CC(=O)N=c1ccc2nc3c(cc(N)c4ccccc43)oc-2c1", "growth": "32.5%"}
{"smiles": "CN1CCCN(C(c2ccccc2)c2ccc(Cl)cc2)CC1", "note": "(centres undefined)", "growth": "98.7%"}
{"smiles": "COc1ccc(/C=C\\C(=O)/C=C/c2ccc(OC)cc2)cc1", "growth": "95.5%"}
{"smiles": "CCOC(=O)c1ccc(NC(C)=O)o1", "growth": "108%"}
{"smiles": "CCOC(=O)c1cc(Cl)c(O)c(Cl)c1", "growth": "103%"}
{"smiles": "NNc1ncccn1", "growth": "105%"}
{"smiles": "CCCC1OC(c2ccco2)OCC1CC", "note": "(centres undefined)", "growth": "105%"}
{"smiles": "Cc1ccc(N2C(=O)c3cccc4c(N)c(S(=O)(=O)O)cc(c34)C2=O)cc1", "growth": "102%"}
{"smiles": "Clc1ncnc2nc[nH]c12", "growth": "96.2%"}
{"smiles": "C/C(=N\\Nc1ccc([N+](=O)[O-])cc1[N+](=O)[O-])c1ccc(Br)cc1", "growth": "105%"}
{"smiles": "N#Cc1ccc(OC(=O)Nc2c(Cl)cc(Cl)cc2Cl)cc1", "growth": "104%"}
{"smiles": "Nc1ncnc2c1ncn2C1OC(CO)C2OC21", "note": "(centres undefined)", "growth": "116%"}
{"smiles": "CN(C)c1ccc(/C=C/C(=O)c2ccc(NC(N)=O)cc2)cc1", "growth": "103%"}
{"smiles": "NC(=O)N1CCOCC1", "growth": "110%"}
{"smiles": "CN1C(=O)NC(c2ccc(Cl)cc2)(c2ccc(Cl)cc2)C1=O", "growth": "108%"}
{"smiles": "Cc1ccc(C)c(CN(C)C)c1O", "growth": "114%"}
{"smiles": "O=C(OCC1CCCO1)c1ccc([N+](=O)[O-])cc1", "note": "(centres undefined)", "growth": "104%"}
{"smiles": "S=C(NCc1ccccc1)N1CCC(CCCC2CCN(C(=S)NCc3ccccc3)CC2)CC1", "growth": "93.1%"}
{"smiles": "N#Cc1ccc2nc[nH]c2c1", "growth": "-68.5% (active)"}
{"smiles": "O=S(=O)(O)c1cccc2cccnc12", "growth": "111%"}
{"smiles": "O=S(=O)(O)c1cccnc1", "growth": "105%"}
{"smiles": "S=CN1CCCCC1", "growth": "107%"}
{"smiles": "Cc1ccccc1CC(N)C(=O)O", "note": "(centres undefined)", "growth": "100%"}
